Not all results are given here.
aSyn 5UTR act – Activators via SNCA 5'UTR binding, MLPCN | AID 1814, 2009 | alpha-synuclein 5'UTR reporter, activators screen | 7.1% of 300,000 active | activity score, % (tested at 7.5 µM), hits read low; in the data active means activity score below about -60%
Hits are given with their value; . = inactive.

SMILES	aSyn 5UTR act
C/C(=N\Nc1ccc([N+](=O)[O-])cc1)c1cc2ccccc2o1	-72.6
O=C(NCc1ccco1)c1cc(-c2ccc3c(c2)OCO3)on1	-97
O=C(Nc1ccc2c3c(cccc13)CC2)c1ccco1	-65
Cc1noc(C(=O)Nc2sc3c(c2C#N)CCC3)c1Cl	-67
O=C(NCCc1ccccc1)c1ccc(Cl)c(S(=O)(=O)N2CCCC2)c1	-67
O=C(Nc1nnc(C2CCCCC2)s1)c1cccs1	-163
O=C(CC1Nc2ccccc2NC1=O)Nc1ccc2c(c1)OCO2 (stereo not drawn)	-108
O=c1c2ccccc2sc2ccc(C#CC3(O)CCCCC3)cc12	.
Cc1csc2ncc(C(=O)Nc3ccccc3Cl)c(=O)n12	-204
c1ccc2[nH]c(CSc3nc4ccccc4s3)nc2c1	-112
CCOc1ccc(S(=O)(=O)N/N=C2/CC(c3ccccc3)Oc3ccccc32)cc1 (stereo not drawn)	-66.0
CCOC(=O)c1ccc(NC(=O)c2ccnn2C)cc1	-159
Oc1cccc2c(NC(=S)Nc3ccc(OC(F)F)cc3)cccc12	-138
COc1ccccc1Nc1nc(C2(C)CCC(=O)O2)cs1 (stereo not drawn)	-106
Clc1cccc(Cl)c1Cn1nnc(N2CCCC2)n1	-64
O=C(c1ccccc1)c1cc2cc(Cl)ccc2[nH]1	-169
COc1ccc(NC(=O)CSc2ccccc2)cn1	-86
O=c1[nH]c2ccccc2nc1/C=C/c1ccc(F)cc1	-139
CC(C)(C)c1ccc(N2C(=O)Cc3c2nc(N)c(C#N)c3N)cc1	-108.9
Cc1ccc(C(=O)Nc2ccc(SC(F)F)cc2)s1	-161
O=C(NCC(O)c1ccccc1)c1cccs1 (stereo not drawn)	-136
CCOC(=O)c1cn2nc(Oc3ccccc3)ccc2n1	-149
COC(=O)c1cccc(NC(=O)c2onc3c2CCCC3)c1	.
Cc1cc(C(=O)COC(=O)c2ccc([N+](=O)[O-])o2)c(C)n1CC1CCCO1 (stereo not drawn)	-128
Cc1sc(NC(=O)c2ccc(Br)s2)c(C(N)=O)c1C	-225
SMILES	aSyn 5UTR act
O=[N+]([O-])c1cc2c(cc1/C=N/Nc1nc(Nc3ccccc3)nc(N3CCCCC3)n1)OCO2	-63.4
COc1ccc(NC(=O)c2ccc3[nH]c(C)c(C)c3c2)cc1	-101.4
O=C(Cc1ccccc1)NNc1ccc2ccccc2c1	-100.6
CC1=CN2C(=N)/C(=C/c3ccc(C)o3)C(=O)N=C2S1	-80
CCOC(=O)c1ccc(CSc2nnc(N)s2)cc1	-73.6
O=C(COc1ccccc1)Nc1ccccc1N1CCN(c2ccccc2)CC1	.
COc1ccc(/C=C/C2=NN(C)C(=O)CC2)cc1	-120
COc1ccc(OS(=O)(=O)Cc2ccccc2)cc1	-103
O=C(Nc1nnc(C2CC2)s1)c1ccco1	-74
c1ccc(CSCc2cn3ccsc3n2)cc1	-175.9
COCCNC(=O)/C(C#N)=C/c1cc(C)n(C2CCCCC2)c1C	-101
COc1ccc(-n2c(/C=C3\C(=O)N(C)c4ccccc43)nc3ccccc3c2=O)cc1	-107
Cc1ccsc1/C=N\NC(=O)c1ccc2c(c1)OCO2	-96.9
O=C(NCCc1ccccc1)c1cnc(Cl)c(Cl)c1	-119
N#CC1=C(SCC(=O)c2ccc(Cl)cc2)NC2=C(C(=O)CCC2)C1c1ccco1 (stereo not drawn)	-173
Nc1nc(CSCc2ccccc2)nc(N2CCOCC2)n1	-67
Cc1cc(NCCCN2CCOCC2)n2ncc(-c3ccccc3)c2n1	-95
COc1ccc2nc(SCC(=O)/C(C#N)=C(\C)N)[nH]c2c1	-76
O=C(Nc1nc2ccc(Cl)cc2s1)c1cccc(N2C(=O)CCC2=O)c1	-78
Cc1ccccc1Cn1nnc(-c2ccc3c(c2)OCO3)n1	-168
CCN1C(=O)/C(=C/c2nc3ccccc3c(=O)n2-c2ccc(C)cc2)c2ccccc21	-139
COC(=O)c1ccc(C)c(NC(=O)CN(c2cc(OC)ccc2OC)S(C)(=O)=O)c1	-88
CCOc1ccc(NC(=O)NCc2cccn2C)cc1	-86.8
COc1ccc2c(=O)c(C(=O)NCCc3ccccc3)c[nH]c2c1	-169.2
COc1cccc(NC(=O)c2ccc3snnc3c2)c1	-105
SMILES	aSyn 5UTR act
Cc1nn2c(-c3ccccc3)ccnc2c1-c1ccccc1	-139
COc1cnn(-c2ccc(Br)cc2)c(=O)c1SCc1ccccc1	-71
CNc1ncc(C(=O)c2ccc(Cl)cc2)s1	-124.2
O=C(Nc1ccc(CN2CCOCC2)cc1)c1ccc(Br)o1	-103.8
CN(C)C(=O)COc1ccc2cc(-c3ccccc3)c(=O)oc2c1	-91.1
N#CC1CC(c2ccccc2)Nc2cc(Cl)ccc2N1 (stereo not drawn)	-331
C=CC[n+]1c(/C=C2\C=Cc3cc(C)ccc3N2CC)ccc2ccccc21	.
COC(=O)c1ccc(NC(=O)CNc2ccccc2)cc1	-99
COc1ccc(C2=NN(S(C)(=O)=O)C(c3ccc4nccnc4c3)C2)cc1 (stereo not drawn)	-150.5
O=C(CSc1nc2ccccc2o1)Nc1nc(-c2ccccc2)cs1	-111
O=C(CCCC(=O)c1ccc(F)cc1)c1ccc(F)cc1	-118
C/C(=N\Nc1ccc([N+](=O)[O-])cc1)c1ccc(O)cc1	-217
CC1CCOC(c2coc3ccccc3c2=O)O1 (stereo not drawn)	-113
CCOc1ccc(C(=O)Nc2nnc(S(=O)(=O)N(C)Cc3ccco3)s2)cc1	-139
O=C(O)c1c(-c2ccc(Cl)cc2)cn2ccccc12	-167
O=C(N/N=C/c1cc2c3c(c1O)CCCN3CCC2)c1ccccc1O	.
Cc1ccc(-c2nc(-c3ccccc3)no2)c(Cl)c1	.
O=C(Cc1cccs1)Nc1ccc(-c2nc3ccccc3[nH]2)cc1	-263.4
O=C(Nc1ccc2c(c1)ncn2-c1ccccc1)c1ccco1	-131
Cc1ncc(/C=C2\C(=O)Nc3ccccc32)[nH]1	-104
Cc1ccc2c(c1)sc[n+]2Cc1ccccc1	-256
Fc1ccc2nc(Nc3nc4c(F)cc(F)cc4s3)sc2c1	-211
C/C(CC(=O)Nc1cccc2c1CCCC2)=N\NC(=O)c1ccccc1N	-110
CCOC(=O)c1c(C)c(C(=O)O)n(C)c1C	.
Brc1ccc(N/N=C(/N=Nc2nn[nH]n2)c2ccccc2)cc1	.
SMILES	aSyn 5UTR act
Cc1ccc(C(=O)CN2C(=O)NC3(CCCCCC3)C2=O)c(C)c1	-132
COc1ccc(C=C(c2nc3ccccc3s2)c2nc3ccccc3s2)cc1O	-281
Cc1ccc(C(C)C)c(OCc2ccc(C(=O)N/N=C/c3cccc(O)c3O)cc2)c1	.
c1ccc(-c2cc(N3CCCCC3)ncn2)cc1	-135
COc1ccc(C2=NOC(C(=O)NCC(C)C)C2)cc1 (stereo not drawn)	-106.7
Cc1cccc(S(=O)(=O)Nc2ccc(-c3nc4ccc(C)cc4s3)cc2)c1	-172
C/C(CC(=O)Nc1ccccn1)=N\NC(=O)c1ccccc1O	.
CN(C)C(=O)c1ccc2c(c1[N+](=O)[O-])C(=O)c1ccccc1C2=O	-116
COc1ccccc1CN=c1c([N+](=O)[O-])nn(-c2ccc3c(c2)OCCO3)n1O	-131.9
CCc1nnc(NC(=O)/C=C/c2ccco2)s1	-501
Cc1nn2c(N)c(-c3ccccc3)cnc2c1-c1ccc(Cl)cc1	-193
CCN(CC(=O)NCc1ccc(F)cc1)C(=O)/C=C/c1ccc(S(=O)(=O)N(CC)CC)cc1	-79.0
COc1ccc(C(=O)c2c(C(F)(F)F)oc3c2C(=O)c2ccccc2C3=O)cc1	.
COc1ccccc1-c1cc(C(=O)NC(C)C)no1	-264.6
Cc1cc(/C=C(/C#N)C(=O)Nc2ccccc2)c(C)n1-c1cccnc1	-160
O=c1cc(/C=C/c2c(F)cccc2Cl)[nH]c2ccccc12	-102
CCn1c(CNc2ccc(OC)cc2)nnc1SCC(=O)N1CCCc2ccccc21	-70
Cc1cc(O)c(C(=O)/C=C/c2ccc(C(C)C)cc2)c(=O)o1	-129
COc1cc(/C=N/NC(=O)c2cccnc2)ccc1OCC(=O)Nc1ccccc1Cl	-73
COC(=O)c1ccc2nc(NC(=O)C3CCCCC3)sc2c1	-105
CC(=O)c1sc(-c2ccc(F)cc2F)nc1C	-75
CCOC(=O)c1cnn(-c2ncnc3c2cnn3C)c1N	-94
Cc1cc(OCc2cn3cccnc3n2)ccc1Cl	-127.2

High-throughput results from PubChem BioAssay.
